Values joined by “and” are separate entries in the source; they are usually repeats but may differ in a detail not shown here. Identical values can stand only once. Results filed as inconclusive are left out. Active and inactive are the calls of the source. Unless noted, the call rests on the fitted dose curve; in most records, active means well fitted curve in the direction sought with a large enough effect in the repeat runs; inconclusive means weak or mixed curves; inactive means no such curve, though single readings can be large; an effect the other way counts as inactive or inconclusive.
How the values were obtained:
[1] = target: Estrogen receptor (Homo sapiens) (UniProt P03372); test: qHTS assay to identify small molecule antagonists of the estrogen receptor alpha (ER-alpha) signaling pathway using the BG1 cell line in the presence of 0.1 nM 17-beta-estradiol (AID 1259244); further: nearly all actives have a fitted effect of over 50% in size; further: potency means the concentration at half of the fitted maximal effect
Outline: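 VM7Luc4E2 cells (endogenous full-length ER-alpha, stable 4xERE-luciferase) were grown 5 days in phenol red-free medium with charcoal-stripped FBS, then exposed 22 h at 37C to compounds plus 0.1 nM (final) 17beta-estradiol; ONE-Glo luminescence read-out.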

[2] = qHTS assay to identify small molecule HDAC inhibitors - cell viability counter screen (AID 1259365); further: nearly all actives have a fitted effect of over 50% in size; further: potency means the concentration at half of the fitted maximal effect
Outline: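 To flag cytotoxic hits, 1,500 wild-type HCT-116 cells per well, plated the day before, receive test compounds for 2hr at 37 C before CellTiter-Glo reagent and a luminescence read.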

[3] = qHTS assay to identify small molecule agonists of the sonic hedgehog signaling (Shh) pathway - cell viability counter screen (AID 1259366); further: nearly all actives have a fitted effect of over 50% in size; further: potency means the concentration at half of the fitted maximal effect
Outline: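 Fluorescence from CellTiter-Fluor reports live cells in this counter screen. NIH/3T3-derived Gli1-Luc reporter cells receive test compounds for 24hr at 37C; reagent goes in at 23hr.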

[4] = qHTS assay to identify small molecule antagonists of the sonic hedgehog signaling (Shh) pathway - cell viability counter screen (AID 1259367); further: nearly all actives have a fitted effect of over 55% in size; further: potency means the concentration at half of the fitted maximal effect
Outline: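 NIH/3T3-derived Gli1-Luc reporter cells, 2,000/well, plated 4 hr before compound addition, then stimulated with conditioned medium for 24 hr at 37C. Viability measured in the same wells by CellTiter-Fluor fluorescence, reagent added at 23 hr for 1 hr.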

[5] = qHTS assay to identify small molecule agonists of the sonic hedgehog signaling (Shh) pathway (AID 1259368; calls by dose curve; further: series mostly up to about 92 µM; nearly all actives have a fitted effect of over 15% in size)
Outline: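 NIH/3T3-derived 3T3Gli1-Luc cells carrying a stably integrated Gli1 response element–firefly luciferase reporter were plated, left 4 hr at 37 C, then given compounds in DMSO for 24 hr. Luminescence was read 30 min after adding luciferase reagent.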

[6] = qHTS assay to identify small molecule antagonists of the sonic hedgehog signaling (Shh) pathway (AID 1259369; calls by dose curve; further: nearly all actives have a fitted effect of over 45% in size; further: potency means the concentration at half of the fitted maximal effect)
Outline: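 NIH/3T3-derived 3T3Gli1-Luc cells with stably integrated Gli1-Luc reporter were preincubated 4hr at 37 C, then given compounds in DMSO plus Shh conditioned medium and incubated 24hr. Firefly luciferase luminescence read after 30min reagent at room temperature.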

[7] = qHTS assay to identify small molecule HDAC inhibitors (AID 1259364); further: nearly all actives have a fitted effect of over 45% in size; further: potency means the concentration at half of the fitted maximal effect
Outline: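 Wild-type HCT-116 cells were plated overnight, exposed to compounds for 2 h at 37 °C, then given HDAC-Glo class I/II luminogenic reagent for 30 min at room temperature before luminescence was read.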

[8] = qHTS assay to identify small molecule phospholipidosis (PLD) inducers (AID 1259344; active means well fitted curve in the direction sought with a large enough effect; an effect the other way counts as inactive or inconclusive)
Outline: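 HepG2 cells, 900/well, treated with compound plus LipidTOX Red for 24 h at 37 C; amiodarone positive and DMSO negative controls. Fixed with paraformaldehyde/Hoechst, then high-content imaging scored LipidTOX pit count and integrated intensity per well and per cell.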
On the % scale 0 is the no-effect control and ±100 the full control effect.

Sequence of Estrogen receptor (Homo sapiens) (P03372 whole entry, looked up): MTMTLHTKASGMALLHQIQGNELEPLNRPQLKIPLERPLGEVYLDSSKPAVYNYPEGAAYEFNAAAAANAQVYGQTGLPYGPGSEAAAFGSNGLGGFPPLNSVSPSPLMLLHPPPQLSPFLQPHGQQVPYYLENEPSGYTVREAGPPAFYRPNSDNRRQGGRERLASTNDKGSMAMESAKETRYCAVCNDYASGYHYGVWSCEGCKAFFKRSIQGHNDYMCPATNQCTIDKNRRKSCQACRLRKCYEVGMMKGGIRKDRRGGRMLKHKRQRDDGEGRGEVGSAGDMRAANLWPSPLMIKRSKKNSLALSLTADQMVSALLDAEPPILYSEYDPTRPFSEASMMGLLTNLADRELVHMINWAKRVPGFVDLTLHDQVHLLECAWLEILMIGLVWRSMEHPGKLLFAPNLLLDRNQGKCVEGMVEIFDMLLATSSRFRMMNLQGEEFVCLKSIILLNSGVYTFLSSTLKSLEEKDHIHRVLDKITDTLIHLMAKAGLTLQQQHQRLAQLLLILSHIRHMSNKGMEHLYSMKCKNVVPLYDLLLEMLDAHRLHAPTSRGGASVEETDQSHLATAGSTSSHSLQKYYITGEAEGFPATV

O=C(O)c1cc[c]([Hg][Cl])cc1
active: Potency [3] 27.3 µM | Potency [4] 43.3 µM
inactive: Potency [1] | Potency [2] | Potency [5]

Cc1cc(Cl)ccc1O[C@H](C)C(=O)O
inactive: Potency [1] | Potency [2] | Potency [4] | Potency [5] | Potency [6]

C=CCC1=C(C)C(OC(=O)C2C(C=C(C)C)C2(C)C)CC1=O (stereo unspecified)
inactive: Potency [7] | Potency [2] | Potency [3] | Potency [4] | Potency [5]

CC(=O)[O-].[Tl+]
inactive: Potency [7] | Potency [2] | Potency [3] | Potency [4] | Potency [5]

c1ccc(OCC2CO2)cc1 (stereo unspecified)
inactive: Potency [7] | Potency [2] | Potency [3] | Potency [4] | Potency [5] | Potency [6]

ClC(Cl)=C(c1ccc(Cl)cc1)c1ccc(Cl)cc1
inactive: Potency [1] | Potency [7] | Potency [2] | Potency [4] | Potency [5]

FC(F)(F)c1cccc(C2=CCN(CCc3ccc4ccccc4c3)CC2)c1
inactive: Potency [8] | Potency [7] | Potency [2] | Potency [3] | Potency [4] | Potency [5] | Potency [6]

O=C(CBr)c1ccc(O)cc1
inactive: Potency [7] | Potency [2] | Potency [3] | Potency [4]
active: Potency [6] 54.5 µM

Nc1ccccc1C(=O)OC/C=C/c1ccccc1
inactive: Potency [1] | Potency [2] | Potency [3] | Potency [4]

O=C(CCl)C(Cl)Cl
active: Potency [4] 17.4 µM | Potency [6] 2.76 µM
inactive: Potency [1] | Potency [7] | Potency [2] | Potency [5]

[Cl][Sb]([Cl])[Cl]
inactive: Potency [7] | Potency [2] | Potency [5]

O=C(CCCN1CCC2(CC1)C(=O)NCN2c1ccccc1)c1ccc(F)cc1
inactive: Potency [7] | Potency [3] | Potency [4] | Potency [5]
active: Potency [1] 8.41 µM | Potency [6] 2.11 µM

CC1CCC(C(C)C)C(OC(=O)c2ccccc2N)C1 (stereo unspecified)
active: Potency [6] 26.9 µM
inactive: Potency [8] | Potency [7] | Potency [4] | Potency [5]

COc1ccc(N)cc1N
active: Potency [2] 15.8 µM | Potency [3] 9.99 µM and 29.4 µM | Potency [4] 15.8 µM and 33 µM | Potency [6] 3.55 µM and 8.29 µM
inactive: Potency [7] | Potency [5]

Clc1ccc(C(Cl)(Cl)Cl)c(Cl)c1
inactive: Potency [7] | Potency [2] | Potency [3] | Potency [4] | Potency [5] | Potency [6]

CN(C)S(=O)(=O)N(SC(F)(Cl)Cl)c1ccccc1
active: Potency [3] 6.11 µM | Potency [4] 12.2 µM
inactive: Potency [7] | Potency [5]

CCCCCCCCc1ccc(O)cc1
inactive: Potency [8] | Potency [7] | Potency [2] | Potency [5]

CC(C)CC(C)Nc1ccc(Nc2ccccc2)cc1 (stereo unspecified)
inactive: Potency [2] | Potency [5]
active: Potency [3] 26.8 µM | Potency [4] 16.9 µM | Potency [6] 12 µM

CC(C)[C@H](C(=O)OC(C#N)c1cccc(Oc2ccccc2)c1)c1ccc(OC(F)F)cc1 (stereo partly specified)
inactive: Potency [2] | Potency [4] | Potency [6]

S=C(SSC(=S)N1CCCCC1)N1CCCCC1
inactive: PLD induction [8] -4.77% [at 0.0123 µM] | Potency [7] | Potency [2] | Potency [5]
active: Potency [3] 2.66 µM

[Hg+2].[I-].[I-]
active: Potency [7] 24.3 µM | Potency [2] 61.1 µM | Potency [4] 4.33 µM | Potency [6] 0.545 µM
inactive: Potency [5]

CC(C)(C)C(O)/C(=C\c1ccc(Cl)cc1Cl)n1cncn1 (stereo unspecified)
active: Potency [1] 74 µM | Potency [4] 65.9 µM | Potency [6] 7.4 µM
inactive: Potency [7] | Potency [2] | Potency [5]

Cl/C=C\CCl
inactive: Potency [2] | Potency [3] | Potency [4] | Potency [5] | Potency [6]

Clc1ccc(CSC(Cn2ccnc2)c2ccc(Cl)cc2Cl)cc1 (stereo unspecified)
inactive: Potency [8] | Potency [7] | Potency [5] | Potency [6]
active: Potency [4] 26.6 µM

Reference: PubChem BioAssay (Tox21)
